Measurements taken from PubChem BioAssay.
Activity calls are given as the source filed them.

Columns and labels:
[1] = test system: Plasmodium falciparum Sir2 (PF13_0152, Sir2A); assay: pfSir2 binders on small-molecule microarrays, primary screen, biochemical, small-molecule microarray, 635 nm fluorescence (AID 1098); conditions: small-molecule microarray binding, fluorescence 635 nm; higher = more signal;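 also: score merges spot fluorescence intensity with its signal-to-noise ratio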
[2] = small-molecule microarray binders of probe aDKK1, primary screen, biochemical, biotinylated probe, 635/667 nm fluorescence (AID 1099); conditions: higher = more signal;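 also: score merges 667nm spot fluorescence with signal to noise across triplicate slides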
[3] = small-molecule microarray binders of probe aCHRDL2, primary screen, biochemical, biotinylated probe, 635/667 nm fluorescence (AID 1100); conditions: higher = more signal
[4] = splicing luciferase reporter signal modulators, primary screen, spliceosome inhibition project, cell-based, HEK293, splice +/- reporter (AID 1101); conditions: luminescence, 24 h, higher = more signal, called active from +8 up or from −8 down;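 also: HEK293 cells carrying a splicing-competent luciferase reporter gene; test concentration not given here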
[5] = target: Fibroblast growth factor 10 (Homo sapiens) (UniProt O15520); assay: FGF10 binders on small-molecule microarrays, primary screen, biochemical, small-molecule microarray, 635 nm fluorescence (AID 1102); conditions: FGF10 binding, fluorescence 635 nm, higher = more signal
Sequence of Fibroblast growth factor 10 (Homo sapiens) (O15520 whole entry, looked up): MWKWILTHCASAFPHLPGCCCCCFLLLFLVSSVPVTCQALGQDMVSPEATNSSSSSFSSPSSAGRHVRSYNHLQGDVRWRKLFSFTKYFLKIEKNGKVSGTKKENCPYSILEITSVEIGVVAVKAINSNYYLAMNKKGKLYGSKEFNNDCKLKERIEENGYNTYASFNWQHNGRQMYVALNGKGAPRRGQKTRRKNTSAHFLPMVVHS

[6] = test system: glycogen synthase kinase-3 (GSK3A per assay name; protocol says GSK3B); assay: GSK3 binders on small-molecule microarrays, primary screen, biochemical, small-molecule microarray, 635 nm fluorescence, GSK3A (AID 1103); conditions: small-molecule microarray binding, fluorescence 635 nm; higher = more signal; also: the record names both GSK3A and GSK3B
[7] = target: Epidermal growth factor receptor (Homo sapiens) (UniProt P00533); assay: EGFR binders on small-molecule microarrays, primary screen, biochemical, small-molecule microarray, 635 nm fluorescence (AID 1104); conditions: EGFR binding, higher = more signal;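 also: score merges 667 nm emission intensity with spot signal to noise over triplicate slides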
Sequence of Epidermal growth factor receptor (Homo sapiens) (P00533 whole entry, looked up): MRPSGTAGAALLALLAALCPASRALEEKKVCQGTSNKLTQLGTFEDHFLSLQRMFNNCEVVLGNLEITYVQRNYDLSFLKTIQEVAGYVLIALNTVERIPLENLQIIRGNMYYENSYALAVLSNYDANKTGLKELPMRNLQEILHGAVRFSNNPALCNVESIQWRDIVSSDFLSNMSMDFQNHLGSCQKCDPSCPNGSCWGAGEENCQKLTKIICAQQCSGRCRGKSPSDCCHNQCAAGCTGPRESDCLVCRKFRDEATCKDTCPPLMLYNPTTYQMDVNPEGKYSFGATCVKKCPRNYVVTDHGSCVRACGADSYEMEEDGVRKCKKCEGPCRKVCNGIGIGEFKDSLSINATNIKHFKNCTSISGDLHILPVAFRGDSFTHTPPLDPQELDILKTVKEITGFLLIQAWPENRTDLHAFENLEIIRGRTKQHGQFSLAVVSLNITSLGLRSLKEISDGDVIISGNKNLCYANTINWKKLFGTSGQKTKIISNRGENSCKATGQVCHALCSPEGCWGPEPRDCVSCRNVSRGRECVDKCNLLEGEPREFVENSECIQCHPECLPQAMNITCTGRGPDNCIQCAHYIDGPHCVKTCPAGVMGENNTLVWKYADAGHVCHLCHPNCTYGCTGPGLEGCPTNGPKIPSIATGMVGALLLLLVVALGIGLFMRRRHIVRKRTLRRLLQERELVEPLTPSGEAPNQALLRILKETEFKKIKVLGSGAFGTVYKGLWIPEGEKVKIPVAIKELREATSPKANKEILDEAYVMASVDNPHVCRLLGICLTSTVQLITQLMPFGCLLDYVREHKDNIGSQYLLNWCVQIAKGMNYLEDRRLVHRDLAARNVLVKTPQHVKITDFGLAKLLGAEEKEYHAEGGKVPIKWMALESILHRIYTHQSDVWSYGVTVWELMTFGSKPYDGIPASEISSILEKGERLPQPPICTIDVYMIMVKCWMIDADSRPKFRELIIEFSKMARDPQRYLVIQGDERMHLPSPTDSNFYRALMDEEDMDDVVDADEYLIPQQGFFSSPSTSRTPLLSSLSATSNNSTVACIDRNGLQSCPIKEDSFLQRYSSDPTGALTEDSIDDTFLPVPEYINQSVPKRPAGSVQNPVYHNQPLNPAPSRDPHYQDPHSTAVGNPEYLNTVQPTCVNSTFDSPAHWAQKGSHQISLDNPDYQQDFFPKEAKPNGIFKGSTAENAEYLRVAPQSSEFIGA

[8] = target: Follistatin-related protein 3 (Homo sapiens) (UniProt O95633); assay: FSTL3 binders on small-molecule microarrays, primary screen, biochemical, small-molecule microarray, 635 nm fluorescence (AID 1105); conditions: FSTL3 binding, higher = more signal;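 also: score merges emission near 667 nm and signal to noise per printed spot across three slides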
Sequence of Follistatin-related protein 3 (Homo sapiens) (O95633 whole entry, looked up): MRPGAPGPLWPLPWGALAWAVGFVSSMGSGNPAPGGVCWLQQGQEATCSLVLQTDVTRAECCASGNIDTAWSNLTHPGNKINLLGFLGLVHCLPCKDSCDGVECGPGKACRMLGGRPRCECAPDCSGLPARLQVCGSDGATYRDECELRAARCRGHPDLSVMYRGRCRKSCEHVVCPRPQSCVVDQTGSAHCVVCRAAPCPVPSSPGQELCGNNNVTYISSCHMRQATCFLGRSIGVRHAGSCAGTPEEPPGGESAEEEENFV

[9] = target: Dickkopf-related protein 1 (Homo sapiens) (UniProt O94907); assay: DKK1 binders on small-molecule microarrays, primary screen, biochemical, small-molecule microarray, 635 nm fluorescence scan (AID 1106); conditions: DKK1 binding, higher = more signal;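 also: score merges emission near 667 nm with signal to noise over three replicate slides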
Sequence of Dickkopf-related protein 1 (Homo sapiens) (O94907 whole entry, looked up): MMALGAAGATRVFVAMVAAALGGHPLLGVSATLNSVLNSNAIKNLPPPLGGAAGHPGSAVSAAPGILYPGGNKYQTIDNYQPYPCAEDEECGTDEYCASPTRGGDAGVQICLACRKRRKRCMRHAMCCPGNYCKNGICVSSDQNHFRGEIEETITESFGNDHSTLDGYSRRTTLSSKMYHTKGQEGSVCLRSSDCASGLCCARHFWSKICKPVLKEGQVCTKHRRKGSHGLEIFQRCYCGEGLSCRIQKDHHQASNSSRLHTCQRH

[10] = test system: Inhibin beta A chain (activin A); assay: INHBA (activin A) binders on microarrays, primary screen, biochemical, small-molecule microarray, 635 nm fluorescence scan (AID 1107); conditions: small-molecule microarray binding, higher = more signal;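 also: mouse activin A protein probed at 4.33 µg/mL on printed slides; score merges bound-protein fluorescence near 667 nm with spot signal-to-noise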
[11] = test system: Human papillomavirus type 1a protein E7 (residues 44-93); assay: HPV1a E7 fragment binders on microarrays, primary screen, biochemical, small-molecule microarray, residues 44-93, 635 nm fluorescence (AID 1108); conditions: small-molecule microarray binding, fluorescence 635 nm; higher = more signal;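 also: E7 fragment applied at 1 µg/mL in TBST for 1 h at 4 C; score combines spot fluorescence with its signal to noise ratio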
[12] = modulators of HCV replicon luciferase signal, primary screen, HCV replication inhibitor project, Huh7 cells, luciferase reporter (AID 1109); conditions: 48 h, higher = more signal;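 also: huh7 hepatoma cells harbouring a luciferase neomycin HCV replicon reporter; luciferase luminescence as measure of HCV replicon replication; test concentration not given here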
[13] = target: Left-right determination factor 2 (Homo sapiens) (UniProt O00292); assay: LEFTY2 binders on small-molecule microarrays, primary screen, biochemical, small-molecule microarray, 635 nm fluorescence scan (AID 1110); conditions: LEFTY2 binding, higher = more signal
Sequence of Left-right determination factor 2 (Homo sapiens) (O00292 whole entry, looked up): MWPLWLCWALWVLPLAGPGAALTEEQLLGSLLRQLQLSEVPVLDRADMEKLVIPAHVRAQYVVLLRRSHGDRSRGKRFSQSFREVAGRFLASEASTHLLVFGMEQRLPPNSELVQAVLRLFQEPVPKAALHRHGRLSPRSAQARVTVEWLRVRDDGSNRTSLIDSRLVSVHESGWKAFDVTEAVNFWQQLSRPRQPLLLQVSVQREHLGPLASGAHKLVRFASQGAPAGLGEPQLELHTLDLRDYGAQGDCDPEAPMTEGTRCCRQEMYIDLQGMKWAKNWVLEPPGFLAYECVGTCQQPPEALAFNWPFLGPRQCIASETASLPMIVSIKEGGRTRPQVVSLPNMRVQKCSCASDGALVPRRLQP

[14] = target: Calmodulin-1 (Homo sapiens) (UniProt P0DP23); assay: CALM1 binders on microarrays, EGTA buffer, profiling panel, biochemical, small-molecule microarray, Cy5-labelled CALM1 (AID 1111); conditions: Cy5-CALM1 binding fluorescence, higher = more signal;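 also: labelled calmodulin applied in Tris saline Tween buffer holding calcium plus EGTA and DTT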
[15] = target: Calmodulin-1 (Homo sapiens) (UniProt P0DP23); assay: calcium-bound CALM1 binders on microarrays, profiling panel, artefact control for SMM control-protein annotation, biochemical, small-molecule microarray, Cy5-labelled CALM1, plus calcium (AID 1112); conditions: Cy5-CALM1 binding fluorescence, higher = more signal;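 also: score merges spot fluorescence with signal to noise from triplicate slides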
[16] = small-molecule microarray binders of probe aWnt5a, primary screen, biochemical, biotinylated probe, 635/667 nm fluorescence (AID 1113); conditions: higher = more signal;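 also: score merges 667 nm fluorescence intensity with signal-to-noise per printed feature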
[17] = small-molecule microarray binders of probe aShh, primary screen, biochemical, biotinylated probe, 635/667 nm fluorescence (AID 1114); conditions: higher = more signal;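 also: probe is biotin-labelled aShh protein from a stem cell growth factor screen; measures binding of labelled protein to compounds printed on the slide; score merges feature fluorescence at 667 nm with signal-to-noise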
[18] = small-molecule microarray binders of probe aNog, primary screen, biochemical, biotinylated probe, 635/667 nm fluorescence (AID 1115); conditions: higher = more signal;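 also: probe is biotinylated aNog protein used at 0.15 µg/mL for 1 h at 4 C; z-score combines 667 nm fluorescence of each spot with its signal to noise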
[19] = target: Torsin-1A-interacting protein 1 (Homo sapiens) (UniProt Q5JTV8); assay: LAP1 binders from COS7 cell lysate, primary screen, small-molecule microarray, 635/667 nm fluorescence (AID 1116); conditions: COS7-hLAP1 lysate binding, 635 nm fluorescence, higher = more signal
Sequence of Torsin-1A-interacting protein 1 (Homo sapiens) (Q5JTV8 whole entry, looked up): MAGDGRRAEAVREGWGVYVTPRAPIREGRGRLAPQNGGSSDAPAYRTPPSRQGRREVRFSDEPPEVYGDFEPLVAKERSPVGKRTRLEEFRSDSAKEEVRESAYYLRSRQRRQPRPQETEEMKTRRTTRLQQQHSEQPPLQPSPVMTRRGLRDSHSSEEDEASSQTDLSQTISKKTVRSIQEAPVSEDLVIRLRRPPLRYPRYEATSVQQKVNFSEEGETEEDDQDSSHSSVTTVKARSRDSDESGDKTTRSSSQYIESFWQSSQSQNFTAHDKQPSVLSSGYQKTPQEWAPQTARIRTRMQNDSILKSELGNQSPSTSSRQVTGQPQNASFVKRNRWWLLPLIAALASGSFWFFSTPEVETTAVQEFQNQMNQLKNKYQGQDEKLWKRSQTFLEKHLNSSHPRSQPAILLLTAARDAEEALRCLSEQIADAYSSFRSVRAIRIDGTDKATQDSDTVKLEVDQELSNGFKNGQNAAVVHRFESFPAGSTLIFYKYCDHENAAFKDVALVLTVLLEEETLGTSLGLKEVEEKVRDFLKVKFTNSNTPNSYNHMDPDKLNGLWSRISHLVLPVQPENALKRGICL

[20] = target: Alpha-bungarotoxin (Bungarus multicinctus) (UniProt P60615); assay: alpha-bungarotoxin binders on microarray, profiling panel, artefact control for SMM control protein annotation, biochemical, small-molecule microarray, Alexa647 label, 635/667 nm fluorescence (AID 1117); conditions: alpha-BTX-A647 binding fluorescence, higher = more signal
Sequence of Alpha-bungarotoxin (Bungarus multicinctus) (P60615 whole entry, looked up): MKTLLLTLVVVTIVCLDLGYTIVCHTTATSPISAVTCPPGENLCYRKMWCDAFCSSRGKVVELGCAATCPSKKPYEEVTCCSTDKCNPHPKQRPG

Structure (SMILES)	composite z-score [1]	composite z-score [2]	composite z-score [3]	z-score [4]	composite z-score [5]	composite z-score [6]	composite z-score [7]	composite z-score [8]	composite z-score [9]	composite z-score [10]	composite z-score [11]	z-score [12]	composite z-score [13]	composite z-score [14]	composite z-score [15]	composite z-score [16]	composite z-score [17]	composite z-score [18]	composite z-score [19]	composite z-score [20]
C=CCC(OC(C)=O)[C@@H]1[C@@H](N(Cc2ccc(-c3cccc(C(F)(F)F)c3)o2)C(=O)c2cccc3ccccc23)c2cc(OCCCO)ccc2N1C(=O)c1ccc2ccccc2c1 (stereo not given in full)	0.542	0.0086	0.256	-0.874 (inactive)	0.119	-1.08	0.142	0.317	0.289	1.2	-0.423	0.0329	-0.382	-0.34	0.17	-0.108	-0.0709	0.0649	0.49	0.108
COCCOC(=O)N1C(=O)[C@@]2(c3cc(C#CC4=CCCCC4)ccc31)[C@H](c1ccc(OCCO)cc1)N1[C@H](c3ccccc3)[C@H](c3ccccc3)OC(=O)[C@H]1[C@@H]2C(=O)N1CCCCCCC1	0.959	1.43	1.16	-1.07 (inactive)	1.02	1.33	0.513	1.46	1.01	1.7	0.67	-1.13	0.853	0.643	0.758	0.267	1.44	1.33	1.91	1.9
CO[C@H]1O[C@H](CO)[C@@H](OC(=O)Nc2ccccc2)[C@@H]2OC(=O)[C@H](Cc3ccccc3)C/C=C/C[C@@H](Cc3ccccc3)C(=O)O[C@@H]12	1.46	0.273	0.651	-0.724 (inactive)	1.04	0.56	0.0366	0.877	0.048	1.14	1.04	-3.45	0.587	1.68	-0.123	-0.0545	0.0639	0.696	1.07	0.269
C=CCC(OC(C)=O)[C@@H]1[C@@H](N(Cc2ccc(-c3ccccc3)cc2)C(=O)c2ccc(C)cc2)c2cc(OCCCO)ccc2N1C(=O)c1ccc2ccccc2c1 (stereo not given in full)	-0.376	-0.165	-0.093	-1.36 (inactive)	0.265	-0.549	-0.0575	0.168	-0.134	0.944	-0.129	-0.33	-0.103	0.0626	0.235	-0.0222	-0.17	-0.448	0.202	0.408
COc1ccc([Si](C)(C)[C@H]2[C@H](CCO)O[C@@]3(C(=O)N(Cc4ccccc4)c4ccc(N(C=O)c5ccccc5)cc43)[C@@H]2C)cc1	0.638	0.0036	-0.19	-0.663 (inactive)	0.651	-0.273	0.0677	0.618	0.167	0.2	1.21	-4.6	0.274	1.1	0.444	-0.0512	-0.0769	-0.352	0.431	0.0701
C=CCN1C(=O)[C@]2(O[C@H](CCn3cc([C@H](O)c4ccccc4)nn3)[C@@H]([Si](C)(C)c3ccc(OC)cc3)[C@@H]2C)c2cc(N3C(=O)c4cccc5cccc3c45)ccc21	0.783	-0.168	0.195	-1.18 (inactive)	0.57	-0.549	-0.795	0.187	-0.857	-0.302	0.87	-4.4	-0.744	0.313	-0.58	-0.156	-0.0769	-0.0809	0.404	1.39
C=CCC(OC(C)=O)[C@@H]1[C@@H](N(Cc2ccc(-c3cccc(C(F)(F)F)c3)o2)C(=O)Cc2ccc(F)cc2)c2cc(OCCCO)ccc2N1C(=O)c1ccc2ccccc2n1 (stereo not given in full)	-0.106	0.0195	0.416	-0.362 (inactive)	-0.218	-1.85	-0.35	-0.281	-0.0545	1.58	-0.848	-0.937	-0.0009	-0.297	0.195	-0.0462	-0.185	-0.172	0.0265	-0.124
CC(C)(C)OC(=O)CC[C@]1(C(=O)N2CCOCC2)N=C(c2ccc(OCCCO)cc2)O[C@H]1c1ccccc1CN=[N+]=[N-]	1.61	0.528	0.885	-0.371 (inactive)	1.4	1.32	-0.0261	1.08	-0.0465	0.543	1.36	-0.229	-0.457	1.27	0.15	-0.0221	-0.141	1.92	2.38	1.68
C=C(CCCC)C(=O)CC[C@H](OC(C)=O)c1ccccc1OCCO	1.51	-0.179	-0.123	1.77 (inactive)	0.633	-0.783	0.333	0.467	0.513	0.491	-0.0354	-3.4	0.549	-0.592	-1.13	-0.0182	0.0121	-0.234	0.173	-0.106
CCCC=C(CCC)[C@@H](NC(=O)c1ccco1)c1ccc(C(=O)OC)cc1	0.851	0.241	1.01	-0.545 (inactive)	1.08	1.3	0.0415	0.938	-0.18	0.46	1.43	-2.72	0.177	1.37	1.27	0.117	0.202	1.69	1.02	1.38
CCOC(=O)C[C@H]1[C@H](OC(=O)c2ccc(-c3ccccc3)cc2)[C@@H](NC(=O)c2ccc3ccccc3c2)c2cc(OCCCO)ccc2N1C(=O)c1ccccc1	0.34	-0.393	0.211	0.173 (inactive)	1.28	0.972	0.514	0.341	-0.149	-0.121	0.965	-1.09	0.564	0.128	0.116	0.163	0.0637	0.0395	0.341	0.509
